In PubChem BioAssay (Tox21):
Results filed as inconclusive are left out. A call without a number means that no potency is given here. Some structures have more than one record in an assay (separate samples or runs), and their calls can disagree. Active and inactive are the calls of the source. Calls come from the whole dose curve; as a rule, active = well fitted cell-killing curve with a large enough effect in the repeat runs; inconclusive = weak or mixed curves; inactive = flat fitted curve, though single readings scatter.

assay: qHTS assay to identify small molecule antagonists of the estrogen related receptor (ERR) signaling pathway from Tox21 library - cell viability counter screen (AID 1224834); conditions: ERR reporter cells viability, CellTiter-Fluor, 17.5 h; series mostly up to 92.4 µM; viability change, negative = cytotoxic: at the top concentration; note: nearly all actives have a fitted effect of over 30% in size
Source text: National Center for Advancing Translational Sciences [NCATS]
NIH Chemical Genomics Center [NCGC]
U.S. Environmental Protection Agency [EPA]
National Institutes of Environmental Health Sciences [NIEHS]
National Toxicology Program [NTP]
U.S. Food and Drug Administration [FDA]
Estrogen related receptors (ERRs), the first orphan nuclear receptors discovered, play an important role in the control of cellular energy metabolism. ERRs are required for high-energy production in response to the environmental challenges. ERR-alpha was also identified as an adverse marker for breast cancer progression; ERR-alpha-positive tumors have a poor prognosis. To screen and to identify environmental compounds that perturb the ERR signaling pathways could provide valuable information for potential therapeutic or preventive measures in the treatment of metabolic disease. To differentiate true ERR antagonists or agonist from cytotoxic substances, the assay is multiplexed with cell viability assay.
Tox21 Assay Protocol Summary:
The ERR cells were dispensed at 2,000 cells/5 ul/well in 1536-well white plates using a Multidrop dispenser. After the assay plates were incubated at a 37 C/5% CO2 incubator for 6 hours, 23 nL of compounds dissolved in DMSO, positive and negative controls or DMSO only was transferred to the assay plate by a pin tool. The plates were incubated at 37 C for 17.5 hours. 1 ul/well of CellTiter-Fluor reagent was added into the assay plates using a Flying Reagent Dispenser. After 30-minute incubation at 37 C/5% CO2, the fluorescence intensity in the plates was measured using a ViewLux plate reader.
Potency is the fitted concentration of half-maximal effect.

Row | Structure (SMILES) | Potency | viability change, negative = cytotoxic
1 | CC(C)OC(=O)Nc1ccccc1 | inactive | –
2 | CCN(CC)CCO | inactive | –
3 | C=CC(N)=O | inactive | –
4 | CCCN(CCC)c1c([N+](=O)[O-])cc(C(F)(F)F)cc1[N+](=O)[O-] | inactive | –
5 | CC(Oc1ccc(Cl)cc1Cl)C(=O)O (stereo not given) | inactive | –
6 | CCC[N+](=O)[O-] | 26.8 µM (active) and inactive | –
7 | O=[N+]([O-])c1ccc([As](=O)(O)O)cc1 | inactive | –
8 | CCCCCOC(=O)c1ccccc1C(=O)OCCCCC | inactive | –
9 | Clc1cccc(Cl)c1Cl | inactive | –
10 | CCOC(=O)c1ccccc1C(=O)OCC | inactive | –
11 | COC(=O)NS(=O)(=O)c1ccc(N)cc1 | inactive | –
12 | CCC12COCN1COC2 | inactive | –
13 | Cc1cc(Cl)ccc1O | inactive | –
14 | O=c1n(Cl)c(=O)n(Cl)c(=O)n1Cl | – | 0.356% (inactive)
15 | CCN(CC)c1ccccc1 | inactive | –
16 | CN(N=O)c1ccccc1 | inactive | –
17 | COC(=O)NC(=S)Nc1ccccc1NC(=S)NC(=O)OC | inactive | –
18 | CCc1cccc(C)c1N(C(=O)CCl)C(C)COC (stereo not given) | inactive | –
19 | CCCCN(CCCC)SN(C)C(=O)Oc1cccc2c1OC(C)(C)C2 | inactive | –
20 | CC(NC(C)(C)C)C(=O)c1cccc(Cl)c1 (stereo not given) | inactive | –

Row | Structure (SMILES) | Potency | viability change, negative = cytotoxic
21 | c1cc2c3c(cccc3c1)CC2 | inactive | –
22 | CC(C)C#N | inactive | –
23 | BrCCBr | inactive | –
24 | C[C@]12CC[C@H]3[C@@H](CC[C@@]45O[C@@H]4C(O)=C(C#N)C[C@]35C)[C@@H]1CC[C@@H]2O | inactive | –
25 | c1ccc(-c2ccccc2)cc1 | inactive | –
26 | O=C(O)c1ccccn1 | inactive | –
27 | CC1OC(C)OC(C)O1 (stereo not given) | inactive | –
28 | CC(Br)C(=O)O (stereo not given) | inactive | –
29 | Clc1ccc(Cl)cc1 | inactive | –
30 | Cc1ccc(N)cc1N | inactive | –
31 | CN(C)N=O | inactive | –
32 | Cc1[nH]c(=O)n(C(C)(C)C)c(=O)c1Cl | inactive | –
33 | CCOP(=S)(OCC)SCCSCC | inactive | –
34 | CCNc1nc(NC(C)(C)C)nc(SC)n1 | – | 0.972% (inactive)
35 | CCCCN(CC)C(=O)SCCC | inactive | –
36 | CCCCCCCCCCCC#N | inactive | –
37 | NCCc1ccc(O)cc1 | inactive | –
38 | O=[N+]([O-])c1ccccc1 | inactive | –
39 | C#CCN(C)[C@H](C)Cc1ccccc1 | inactive | –
40 | ClCc1cccnc1 | inactive | –
